# Data taken from PubChem BioAssay.
# This is one part of the list. Calls of active or inactive are those of the source. Rule as the data show it, unless noted: active = inhibition above about 13%; inactive = the rest.
# Test system: not listed separately
# Assay: VP16-driven transactivation reporter suppression – cell-based, luminescence, HEK293, counter-screen for COUP-TFII antagonist project (AID 687007)
# Settings: HEK293 Gal4-VP16 luciferase reporter, at 8.5 µM, stronger effect = higher value
row,SMILES,inhibition
1,CCn1c(CNC(=O)c2cc(OC)c(OC)c(OC)c2)cc2cc(C)ccc21,4.19% (inactive)
2,OC[C@@H]1CN(Cc2ccc(-c3ccccc3)cc2)C[C@H](n2cnc3c(NC4CCCC4)ncnc32)O1,4.62% (inactive)
3,COc1cc(CC(=O)Nc2nc(-c3ccc(F)c(F)c3)cs2)cc(OC)c1OC,-0.07% (inactive)
4,CCN(CC)S(=O)(=O)c1ccc(N(C)Cc2ccc(C(F)(F)F)cc2)nc1,-6.6% (inactive)
5,Cn1c(Cc2cccc3ccccc23)nnc1SCC(=O)N1CCN(c2cccc(Cl)c2)CC1,-7.02% (inactive)

# Biological target: COUP transcription factor 2 (Homo sapiens) (UniProt P24468)
# Assay: retest of COUP-TFII reporter suppressors – cell-based, luciferase reporter, HEK293, triplicate, confirmation (AID 687008;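 active = mean inhibition over three repeats above a set limit taken from the earlier primary screen, cut at about 38% in these data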;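 also: 100% = cells given the luciferase reporter alone without the COUP-TF2 vector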)
# Settings: HEK293 NGFI-A luciferase reporter, luminescence; at 8.5 µM; stronger effect = higher value
# COUP transcription factor 2 (Homo sapiens), sequence (P24468 whole entry, looked up): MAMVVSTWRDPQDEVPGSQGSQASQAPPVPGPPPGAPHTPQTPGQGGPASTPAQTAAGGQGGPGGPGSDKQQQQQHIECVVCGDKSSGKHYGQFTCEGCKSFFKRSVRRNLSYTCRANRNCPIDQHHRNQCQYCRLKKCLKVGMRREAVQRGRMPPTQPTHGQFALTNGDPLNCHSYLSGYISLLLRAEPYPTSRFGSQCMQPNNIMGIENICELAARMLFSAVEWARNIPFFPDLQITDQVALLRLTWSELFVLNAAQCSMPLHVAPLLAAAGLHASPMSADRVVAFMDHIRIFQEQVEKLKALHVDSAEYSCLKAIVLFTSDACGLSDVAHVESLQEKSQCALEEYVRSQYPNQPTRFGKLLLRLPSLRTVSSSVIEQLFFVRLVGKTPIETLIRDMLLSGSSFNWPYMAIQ
row,SMILES,inhibition
1,CCn1c(CNC(=O)c2cc(OC)c(OC)c(OC)c2)cc2cc(C)ccc21,15.9% (inactive)
2,OC[C@@H]1CN(Cc2ccc(-c3ccccc3)cc2)C[C@H](n2cnc3c(NC4CCCC4)ncnc32)O1,63.3% (active)
3,COc1cc(CC(=O)Nc2nc(-c3ccc(F)c(F)c3)cs2)cc(OC)c1OC,44.8% (active)
4,CCN(CC)S(=O)(=O)c1ccc(N(C)Cc2ccc(C(F)(F)F)cc2)nc1,22.6% (inactive)
5,Cn1c(Cc2cccc3ccccc23)nnc1SCC(=O)N1CCN(c2cccc(Cl)c2)CC1,30.3% (inactive)
